Inhibition data for 40 compounds are collected here from PubChem BioAssay.

SMILES strings stand for the structures. Unmarked numbers belong to inactive results.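 The calls were made as follows: active = inhibition at or above 50% relative to wild type and mutant plate controls; inactive = inhibition below 50%.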

One may read the inhibition as the drop in the measured response relative to a control, in per cent.

The nature of the assay: inhibitors of Chlamydomonas gravitaxis, primary screen, whole organism, Chlamydomonas reinhardtii, WT vs cilia-less mutant, absorbance, 96-well (AID 463189).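 Also: 0% = wild type cc124 cells in DMSO and 100% = ciliumless bld1 mutant cells.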 Particulars: OD600 absorbance, 2 days, at 10 µM, hits give high values.
For the compound `CCCCCCCCCCCCCCC[C@H](O)[C@H](N)CO`, the inhibition is 38.7%.

Take `OC1(c2ccc(Cl)cc2)CCN(Cc2c[nH]c3ccccc23)CC1`: the inhibition was 21.4%.

For `COc1cc(C(O)CO)ccc1O` (stereo not given), the inhibition was 1.74%.

`COc1cccc(OC)c1OCCNCC1COc2ccccc2O1` (stereo not given): the inhibition is 0.114%.

For the compound `O=c1c(O)c(-c2cc(O)c(O)c(O)c2)oc2cc(O)cc(O)c12`, the inhibition was 9.46%.

With `Cn1cc(C(F)(F)F)nc1-c1ccc(OCC(O)CNCCOc2ccc(O)c(C(N)=O)c2)cc1` (stereo not given), the inhibition is -6.96%.

For `C/C=C1\C(=O)CC2C3CCC4=CC(=O)CC[C@]4(C)C3CC[C@]12C` (stereo not given in full), the inhibition was 0.131%.

In the case of `CC1=C(CC(=O)O)c2cc(F)ccc2/C1=C\c1ccc(S(C)=O)cc1` (stereo not given), the inhibition is 5.19%.

As to `CN1C[C@H](C(=O)N[C@]2(C)O[C@@]3(O)[C@@H]4CCCN4C(=O)[C@H](Cc4ccccc4)N3C2=O)C[C@@H]2c3cccc4[nH]cc(c34)C[C@H]21`, the inhibition is -12.5%.

Turning to `O=S(=O)(O)C1CCNCC1`, the inhibition is 1.98%.

With `CC(C)NCC(O)c1cc(O)cc(O)c1` (stereo not given), the inhibition was 11.3%.

On to `N.N.O=C(O)C1(C(=O)O)CCC1.[Pt+2]`, for which the inhibition was 3.35%.

For `NC(Cc1ccc(Cl)cc1)C(=O)O` (stereo not given), the inhibition is -1.92%.

As for `CCCn1c(=O)c2[nH]c(-c3ccc(S(=O)(=O)O)cc3)nc2n(CCC)c1=O`, the inhibition is 1.25%.

Regarding `OC[C@H]1O[C@@H](n2cnc3cncnc32)[C@H](O)[C@@H]1O`, the inhibition is 6.38%.

For `NC1C=CC=C(C(=O)O)C1` (stereo not given), the inhibition is -4.63%.

For the compound `CC1=C(CC(=O)O)c2cc(F)ccc2/C1=C\c1ccc(S(C)(=O)=O)cc1`, the inhibition was 2.22%.

On to `CCCCCCCC/C=C\CCCCCCCC(=O)NCCO`, for which the inhibition is -7.05%.

Turning to `COC(=O)[C@H]1[C@H]2C[C@@H]3c4[nH]c5cc(OC)ccc5c4CCN3C[C@H]2C[C@@H](OC(=O)c2cc(OC)c(OC)c(OC)c2)[C@@H]1OC`, the inhibition is -3.87%.

Regarding `C[C@](N)(Cc1ccc(O)c(O)c1)C(=O)O`, the inhibition is 5.26%.

In the case of `CCOC(=O)c1cnc2c(cnn2CC)c1NN=C(C)C`, the inhibition is 7.54%.

`Cc1scc2c1N(C(=O)CN1CCN(C)CC1)c1ccccc1NC2=O`: the inhibition is -1.6%.

As for `CCCC(C(=O)OCCN(CC)CC)(c1ccccc1)c1ccccc1`, the inhibition is 4.83%.

As to `c1cnc(N2CCN(Cc3ccc4c(c3)OCO4)CC2)nc1`, the inhibition is 0.952%.

For the compound `N[C@@H](COP(=O)(O)O)C(=O)O`, the inhibition was 2.62%.

As to `CCC(=O)c1ccc2c(c1)N(CCCN(C)C)c1ccccc1S2`, the inhibition was 46.1%.

`CSc1nc(N)c2ncn([C@@H]3O[C@H](COP(=O)(O)OP(=O)(O)O)[C@H](O)C3O)c2n1` (stereo not given in full): the inhibition is 6.63%.

As for `CNCCC(Oc1ccccc1OC)c1ccccc1` (stereo not given), the inhibition was 13.4%.

For the compound `NC1(C(=O)O)CCc2cc(C(=O)O)ccc21` (stereo not given), the inhibition is 4.42%.

Consider `C[C@@H](NC(=O)/C(C#N)=C/c1ccc(O)c(O)c1)c1ccccc1`, for which the inhibition is 4.46%.

As for `CC1(C)CCC=[N+]1[O-]`, the inhibition is 0.394%.

As for `O=C(O)[C@H]1NCCC[C@H]1C(=O)O`, the inhibition was -0.478%.

For the compound `CCOC(=O)C(C)(C)Oc1ccc(Cl)cc1`, the inhibition was -6.65%.

`N#C/C(=C\c1ccc(O)c(O)c1)C(=O)c1ccc(O)c(O)c1`: the inhibition was 2.24%.

For `CC(=O)SCC[N+](C)(C)C`, the inhibition is -2.92%.

Regarding `CC(C)C[C@H](NC(=O)C1OC1C(=O)O)C(=O)NCCCCN=C(N)N` (stereo not given in full), the inhibition was -4.58%.

Take `CC(N)C1CCC(C(=O)Nc2ccncc2)CC1` (stereo not given): the inhibition is 3.82%.

For the compound `N#CC(C#N)=C(N)/C(C#N)=C/c1ccc(O)cc1`, the inhibition was 5.33%.

Turning to `CC(C)NNC(=O)c1ccncc1`, the inhibition was 2.86%.

Consider `CCN1C(=O)C=CC1=O`, for which the inhibition was -6.91%.
